Compound activity deposited in PubChem BioAssay by several laboratories.
Compounds with a hit are over-represented: about 2.8% of the library has one in this group of screens.
IDE act: human IDE activators in live cells, primary screen, fluorescence polarization, HEK cells, FAbeta-B substrate | FAbeta-B cleavage; 0% vehicle, 100% cell-free pure enzyme wells | 340,000 tested, 0.073% active | Insulin-degrading enzyme (Homo sapiens), P14735 | activation, % at 5.96 µM;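 active = activation above the mean of all tested compounds plus 3 SD, set per screening campaign, cut at about 17% in these data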
SKKanGAS inh: S. pyogenes SKKanGAS growth inhibitors in kanamycin, primary screen, streptokinase expression inhibitor project, SKKanGAS strain, BacTiter-Glo luminescence; 6 h; inhibition, % at 7.5 µM; 300,000 tested, 1.3% active; AID 1662, 2009;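 active = mean replicate score, as percent of positive control median, at least 50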;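 also: strain carries kanamycin resistance gene driven by streptokinase promoter and grows in 40 µg/ml kanamycin; loss of luminescence reflects streptokinase promoter inhibition or plain growth inhibition; 0% = median of DMSO wells and 100% = positive control at its reference dose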
IDE cell inh: human IDE inhibitors in live cells, primary screen, fluorescence polarization, HEK cells, FAbetaB substrate; Insulin-degrading enzyme (Homo sapiens), P14735; FAbetaB cleavage; inhibition, % at 5.59 µM; 320,000 tested, 0.41% active; AID 434962, 2010;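 active = percent inhibition above the average of all tested compounds plus 3 SD, set per screening campaign, cut at about 16% in these data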;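 also: IDE supplied by intact live HEK cells; FP after avidin binding of uncleaved biotin substrate so inhibition keeps polarization high; 0% = DMSO wells and 100% = 60 µM reference IDE inhibitor Ii1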
PP1 inh: PP1-alpha phosphatase inhibitors, primary screen, counter-screen for PP5 inhibitor project, biochemical, fluorescence, OMFP substrate, single point; purified PP1alpha; AID 2235, 2010; inhibition, % at 6.7 µM; Serine/threonine-protein phosphatase PP1-alpha catalytic subunit (Homo sapiens), P62136; 320,000 tested, 0.9% active;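 active = inhibition above the mean inhibition of all tested compounds plus 3 SD, computed separately for each screening campaign, cut at about 15% in these data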
Exocytosis inh: LAMP-1 surface exposure blockers, TALL-104 cells – cell-based, flow cytometry, MLPCN library, primary screen; TALL-104 LAMP-1 surface exposure; cells stimulated with thapsigargin and PMA; inhibition, % at 10 µM; 360,000 tested, 0.66% active; AID 651702, 2012;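 active = inhibition above about 55%, limit read from the data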
PP5 primary: PP5 phosphatase inhibitors, primary screen, biochemical, fluorescence | inhibition, % at 6.7 µM | AID 1987, 2009 | 320,000 tested, 0.18% active | Serine/threonine-protein phosphatase 5 (Homo sapiens), P53041 | purified PP5c, OMFP substrate fluorescence;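 active = inhibition above the campaign's mean inhibition across all tested compounds plus 3 SD, cut at about 9.5% in these data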;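 also: 0% = DMSO only and 100% = 100 µM cantharidin control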
Target sequence (P53041 whole entry, looked up): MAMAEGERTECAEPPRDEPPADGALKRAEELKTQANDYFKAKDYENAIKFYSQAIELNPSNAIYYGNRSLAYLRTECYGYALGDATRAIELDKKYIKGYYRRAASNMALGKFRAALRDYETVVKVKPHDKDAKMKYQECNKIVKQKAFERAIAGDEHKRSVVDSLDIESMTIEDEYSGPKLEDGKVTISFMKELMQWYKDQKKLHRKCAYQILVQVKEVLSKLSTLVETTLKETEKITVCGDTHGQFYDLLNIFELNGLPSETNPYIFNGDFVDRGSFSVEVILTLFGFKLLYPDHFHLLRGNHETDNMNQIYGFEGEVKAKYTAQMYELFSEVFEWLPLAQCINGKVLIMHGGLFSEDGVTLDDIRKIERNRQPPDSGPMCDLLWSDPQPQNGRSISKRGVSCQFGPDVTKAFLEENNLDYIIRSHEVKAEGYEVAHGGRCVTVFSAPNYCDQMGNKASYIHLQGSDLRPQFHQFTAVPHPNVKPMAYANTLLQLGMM
Exocytosis CP01: inhibitors of lytic granule exocytosis, confirmation, TALL-104 cells, flow cytometry, Cherry Pick01. shares compounds with Exocytosis inh. LAMP-1 externalization; stimulated with PMA plus thapsigargin. inhibition, % at 10 µM. 1,500 tested, 11% active. AID 651954, 2012; in the data active = inhibition above about 60%;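 also: 0% = stimulated vehicle wells and 100% = unstimulated wells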
The depositor's hits bear a star; ? = inconclusive; nt = not tested or not shown.

SMILES	IDE act	SKKanGAS inh	IDE cell inh	PP1 inh	Exocytosis inh	PP5 primary	Exocytosis CP01
COC(=O)N1[C@H](C)C=C[C@]1(Cc1ccccc1)C(=O)OC	3.4	-1.1	3.1	-11.3	57.2*	0.4	-13.2
CC(CC(=O)Nc1ccc(Cl)c(S(=O)(=O)N2CCOCC2)c1)c1ccccc1 (stereo not given)	0.1	nt	nt	nt	-1.1	nt	nt
Cc1ccc(S(=O)(=O)NC(=O)C2(C)CCN2C(=O)Cc2cccs2)cc1 (stereo not given)	nt	nt	nt	nt	7.0	nt	nt
Cc1nc(C)c(C(=O)OCC(=O)Nc2ccc(C)c(C)c2)s1	nt	nt	nt	nt	-0.5	nt	nt
Cc1oc(=O)c(NC(=O)c2cccc(Cl)c2)cc1C(=O)c1ccccc1	-9.0	-4.7	4.9	0.3	96.9*	2.9	-3.4
O=C(CC[C@H]1O[C@@H](n2ccc(=O)[nH]c2=O)[C@H](O)[C@@H]1O)N[C@@H](Cc1ccccc1)C(=O)NCc1ccccc1	nt	nt	nt	nt	-2.3	nt	nt
COc1ccc(CCNC(=O)C2CC3Cn4c(nc5cc(Cl)c(Cl)cc54)C3N2C)cc1 (stereo not given)	6.4	13.6	-4.3	-2.3	83.3*	-1.5	-12.9
O=C(Nc1ccc([N+](=O)[O-])cc1)N1CCc2ccccc2C1	3.2	2.5	8.4	-3.2	85.4*	-7.3	-12.4
COc1ccc(N2C(=O)CC(Sc3n[nH]c(-c4ccccc4)n3)C2=O)cc1 (stereo not given)	-0.9	-1.5	-1.0	-5.4	87.6*	-1.3	84.7*
Oc1ccc(Cl)cc1/C=C/c1ccc2cccc(O)c2n1	-0.6	-39.4	nt	nt	78.3*	nt	-9.2
CCOC(=O)Cn1nc(C)c(NC(=O)COc2ccc(OC)cc2)c1C	4.5	-1.5	0.8	-4.5	3.4	0.5	nt
O=C(Cc1ccc(Cl)cc1)NNC(=O)C1CC=CCC1C(=O)O (stereo not given)	4.1	-7.1	1.3	1.1	-1.6	3.7	nt
Cc1oc2c(cc(NS(=O)(=O)c3ccc4c5c(cccc35)C(=O)N4)c3ccccc32)c1C(=O)OC(C)C	4.1	nt	0.0	1.0	-1.3	-0.3	nt
COc1ccc(S(=O)(=O)N(C(=O)c2ccco2)c2cc3sc(=O)oc3c3ccccc23)cc1	-28.0	21.3	9.8	3.4	82.8*	3.9	-13.1
CC(C)c1ccc(NC(=O)COC(=O)c2nn(C)c(=O)c3ccccc23)cc1	-1.7	nt	-1.5	nt	3.1	nt	nt
CC(C)c1ccc(NC(=O)c2snc3ccc(Cl)cc23)cc1	3.2	8.5	-0.7	-0.8	6.5	1.6	nt
CCSc1nnc(NC(=O)c2cnccn2)s1	nt	3.6	2.0	-4.8	nt	1.4	nt
C[C@H]1CN([C@@H](C)CO)C(=O)CCCn2nncc2CO[C@@H]1CN(C)S(=O)(=O)c1ccc(-n2cccn2)cc1	nt	nt	nt	nt	2.3	nt	nt
COc1cc(C(=O)Nc2ccc(S(=O)(=O)N3CCOCC3)cc2)c([N+](=O)[O-])cc1OC	0.6	-6.4	3.1	-3.4	74.3*	4.3	-4.2
COc1ccccc1NC(=O)CNC(c1ccccc1)c1ccccc1	-2.2	9.0	1.8	2.4	76.6*	3.5	-12.1
O=C(O)c1nn(CCOc2cccc(Br)c2)c(=O)c2ccccc12	0.3	-6.5	3.2	2.5	72.6*	2.6	-1.9
COc1ccc(-c2nc(CN3CCN(c4cc(C)nc(C)c4)CC3)c(C)o2)c2ccccc12	2.9	-1.6	0.8	2.7	58.0*	1.2	36.2
COc1ccc2nc3n(c(=O)c2c1)-c1ccc(Cl)cc1C(=O)NC3Cc1ccc(O)cc1 (stereo not given)	-0.9	nt	nt	nt	-0.2	nt	nt
Cc1onc(-c2ccccc2)c1C(=O)OCC(=O)NC(C)c1ccc(Cl)cc1 (stereo not given)	5.2	nt	2.2	3.8	-0.8	3.0	nt
Cc1ccc(NC(=O)CSc2nnc(-c3ccoc3C)n2CCCN(C)C)cc1Cl	-0.2	-5.6	1.4	-1.8	62.6*	-0.9	-4.8
SMILES	IDE act	SKKanGAS inh	IDE cell inh	PP1 inh	Exocytosis inh	PP5 primary	Exocytosis CP01
CC(NC(=O)Nc1ccccc1F)C(C)(C)C (stereo not given)	-0.7	2.2	-1.9	-3.8	-2.2	-2.7	nt
CCC1C(c2ccccc2)N(C)C(c2ccccc2)CC1(O)c1ccccc1 (stereo not given)	-0.4	12.1	-4.2	1.5	13.9	5.3	nt
CCCCCCCC/C=C\CCCCCCCC(=O)NCCO	6.8	nt	-0.7	-2.0	-4.8	1.8	nt
CC(C)(O)c1[nH]c2cc(C(F)(F)F)ccc2c1C(C)(C)O	-1.3	-5.3	3.6	-3.1	2.3	0.2	nt
COc1ccc(C(=O)Nc2ccc(Cl)cc2C(=O)NCc2ccco2)cc1OC	-1.7	16.1	2.6	2.2	60.0*	5.4	44.3
O=C(Cc1cccs1)N1CCN=C1SCc1cccc(F)c1	-4.4	8.1	1.1	-2.1	3.1	-2.3	nt
CCC(C(=O)NCCCN(CC)Cc1ccccc1)n1nc(C)c2sc3ccccc3c2c1=O (stereo not given)	4.2	0.2	0.9	-2.4	57.5*	1.7	-4.8
Cc1ccsc1C(=O)OCC(=O)NCCCc1ccccc1	2.4	-13.2	1.0	-2.4	-3.5	-1.1	nt
O=C(N/N=C/c1c(O)n(Cc2ccccc2)c(=O)c2ccccc12)c1cccnc1	-17.9	47.9	13.9	6.1	-0.5	0.7	nt
COc1ccc(-c2cc(-c3cc(C)ccc3O)[nH]n2)cc1	1.3	?	1.9	7.0	2.2	9.1	nt
COC(=O)c1c(NC(=O)CSc2nnc(CNc3ccc(Cl)cc3)o2)sc(C)c1C	-0.9	5.5	2.8	-3.4	91.7*	3.2	-2.8
Cc1cc2nc(-c3ccco3)c(Cc3ccccc3C(F)(F)F)n2c(C)c1Br	nt	nt	nt	nt	84.8*	nt	-11.5
CCCOc1ccc(-c2nc(C#N)c(NCCCn3ccnc3)o2)cc1	0.4	11.5	3.6	2.7	3.6	1.6	nt
O=C(N[C@@H](Cc1ccccc1)C(=O)O)c1ccc(C(F)(F)F)cc1	-1.7	4.2	-3.5	-3.7	84.5*	-1.7	-3.1
Cc1nn(CC(=O)NCCCN2CCC(Cc3ccccc3)CC2)c(=O)c2cc(-c3ccccc3)nn12	-0.9	-0.1	-0.3	0.2	87.3*	-0.8	3.1
O=C(CSc1ncnc2c1cnn2CCc1ccccc1)Nc1cccc(C(F)(F)F)c1	-2.2	26.7	3.6	5.6	82.6*	4.0	2.7
Cc1ccccc1-n1c(SCC(=O)NCc2cccs2)nc2ccccc2c1=O	1.3	-13.2	6.5	-1.3	-0.6	-1.2	nt
O=C(Nc1ncc(Cc2ccccc2Cl)s1)C1=NCCN1	-0.6	20.1	-5.4	-4.4	2.2	1.0	nt
CCCCCCN1C[C@H](n2cc(-c3ccc(F)cc3)nn2)[C@@H](O)C[C@@H]1c1ccc(Cl)cc1	nt	nt	nt	nt	58.5*	nt	35.0
Cc1cc(NC(=O)c2cccs2)n(-c2nc3ccccc3[nH]2)n1	-4.6	-11.8	0.6	6.7	0.2	0.1	nt
COc1cc2ccccc2cc1C(=O)Nc1ccc(C)cn1	-3.0	-14.7	-0.1	0.3	-0.8	1.2	nt
